# PMC7862700, “An all-to-all approach to the identification of sequence-specific readers for epigenetic DNA modifications on cytosine”
# Legend:
# Test in all cases: DAPPL (digital affinity profiling via proximity ligation, sequencing); 10 mM Tris-HCl pH 7.5, 50 mM NaCl, 1 mM DTT, 4% glycerol, room temperature, 30 min; GST-TFs on glutathione beads, 16-mer random dsDNA library, 0.1% formaldehyde crosslink after washing; high values mean tight binding
# FLI1 = molecular target: T1, FLI1 (Homo sapiens, UniProt Q01543 1-452); conditions: protein: recombinant; tags: N-terminal GST; dsDNA, one strand shown
# T1 sequence: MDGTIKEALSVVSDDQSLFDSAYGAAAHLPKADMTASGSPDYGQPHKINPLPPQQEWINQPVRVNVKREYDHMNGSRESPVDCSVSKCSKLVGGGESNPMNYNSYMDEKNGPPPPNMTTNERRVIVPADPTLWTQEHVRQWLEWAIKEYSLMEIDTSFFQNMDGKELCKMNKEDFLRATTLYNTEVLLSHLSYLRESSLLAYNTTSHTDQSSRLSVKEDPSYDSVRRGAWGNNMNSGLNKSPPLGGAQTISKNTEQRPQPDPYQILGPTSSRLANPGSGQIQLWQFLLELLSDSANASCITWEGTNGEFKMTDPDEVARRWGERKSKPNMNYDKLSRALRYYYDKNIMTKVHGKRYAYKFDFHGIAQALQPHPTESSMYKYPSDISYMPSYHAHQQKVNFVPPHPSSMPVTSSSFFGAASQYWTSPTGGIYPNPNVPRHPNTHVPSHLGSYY
# How it was run: (§1)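 Yeast served to express human transcription factors as GST fusions, which were then captured on glutathione beads and labelled with DNA barcodes. Pooled with a tag-only sample, they were incubated with 200 nmole of a 16-mer random double-stranded DNA library for 30 min at room temperature in Tris/NaCl/DTT/glycerol buffer, washed, crosslinked with 0.1% formaldehyde, ligated by proximity, amplified by PCR and sequenced. Dividing each hexamer's read frequency for a factor by its frequency for the tag-only sample gives the binding signal.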
# ELK1 = molecular target: T2, ELK1 (Homo sapiens, UniProt P19419 1-428); conditions: protein: recombinant; tags: N-terminal GST; dsDNA, one strand shown
# T2 sequence: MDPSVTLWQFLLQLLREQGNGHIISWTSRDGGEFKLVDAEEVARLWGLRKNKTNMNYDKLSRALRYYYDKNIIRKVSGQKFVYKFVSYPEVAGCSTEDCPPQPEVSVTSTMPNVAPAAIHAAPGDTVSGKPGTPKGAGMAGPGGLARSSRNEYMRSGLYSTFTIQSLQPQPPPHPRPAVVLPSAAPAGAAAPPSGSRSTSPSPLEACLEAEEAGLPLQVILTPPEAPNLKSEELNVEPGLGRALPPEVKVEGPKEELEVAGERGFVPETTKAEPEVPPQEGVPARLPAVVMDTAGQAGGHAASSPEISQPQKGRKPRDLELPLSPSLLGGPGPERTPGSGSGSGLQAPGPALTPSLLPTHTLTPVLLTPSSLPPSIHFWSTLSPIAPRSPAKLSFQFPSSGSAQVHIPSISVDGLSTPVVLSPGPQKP
# How it was run: as §1
# GABPA = molecular target: T3, GABPA (Homo sapiens, UniProt Q06546 1-454); conditions: protein: recombinant; tags: N-terminal GST; dsDNA, one strand shown
# T3 sequence: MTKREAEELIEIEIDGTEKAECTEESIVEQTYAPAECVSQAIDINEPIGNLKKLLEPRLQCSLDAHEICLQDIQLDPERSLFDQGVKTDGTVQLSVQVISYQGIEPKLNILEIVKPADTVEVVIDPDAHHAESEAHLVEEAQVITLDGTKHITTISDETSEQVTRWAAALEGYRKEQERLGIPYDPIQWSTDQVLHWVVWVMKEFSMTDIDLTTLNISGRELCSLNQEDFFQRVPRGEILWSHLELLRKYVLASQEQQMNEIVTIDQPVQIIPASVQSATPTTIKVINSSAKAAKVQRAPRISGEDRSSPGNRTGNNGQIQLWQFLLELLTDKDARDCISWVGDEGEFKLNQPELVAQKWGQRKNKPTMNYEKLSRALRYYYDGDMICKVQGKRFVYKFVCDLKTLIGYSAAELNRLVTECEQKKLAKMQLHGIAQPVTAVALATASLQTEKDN
# How it was run: as §1
# ELF1 = ELF1 (Homo sapiens, UniProt P32519 1-619); conditions: protein: recombinant; tags: N-terminal GST; dsDNA, one strand shown
# Sequence of ELF1 (P32519 whole entry): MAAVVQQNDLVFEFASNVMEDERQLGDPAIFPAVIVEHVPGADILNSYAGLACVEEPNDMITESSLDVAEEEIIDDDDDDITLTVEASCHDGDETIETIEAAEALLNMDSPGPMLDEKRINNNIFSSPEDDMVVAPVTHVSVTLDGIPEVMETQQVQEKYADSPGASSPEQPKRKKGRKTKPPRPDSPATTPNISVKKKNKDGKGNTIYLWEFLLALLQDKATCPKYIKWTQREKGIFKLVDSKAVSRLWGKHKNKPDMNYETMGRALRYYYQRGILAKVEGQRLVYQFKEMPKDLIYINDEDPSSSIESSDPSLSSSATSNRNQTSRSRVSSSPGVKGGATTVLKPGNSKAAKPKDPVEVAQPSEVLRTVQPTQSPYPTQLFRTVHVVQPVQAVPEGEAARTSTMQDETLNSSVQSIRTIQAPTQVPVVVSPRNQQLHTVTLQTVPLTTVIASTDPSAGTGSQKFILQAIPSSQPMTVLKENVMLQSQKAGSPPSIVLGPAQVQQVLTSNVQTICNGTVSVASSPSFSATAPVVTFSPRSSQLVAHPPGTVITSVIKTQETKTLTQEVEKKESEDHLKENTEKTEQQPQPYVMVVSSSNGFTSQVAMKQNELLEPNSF
# How it was run: as §1
# EHF = molecular target: T4, EHF (Homo sapiens, UniProt Q9NZC4 1-300); conditions: protein: recombinant; tags: N-terminal GST; dsDNA, one strand shown
# T4 sequence: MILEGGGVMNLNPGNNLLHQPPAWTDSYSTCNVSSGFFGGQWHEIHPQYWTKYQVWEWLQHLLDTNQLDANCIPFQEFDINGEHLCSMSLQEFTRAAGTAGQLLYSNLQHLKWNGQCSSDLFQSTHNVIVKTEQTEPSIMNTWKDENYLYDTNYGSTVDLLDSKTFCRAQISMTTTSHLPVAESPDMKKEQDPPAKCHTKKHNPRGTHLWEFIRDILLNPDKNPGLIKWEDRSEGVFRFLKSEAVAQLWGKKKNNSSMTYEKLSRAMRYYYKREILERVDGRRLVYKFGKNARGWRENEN
# How it was run: as §1
# SPI1 = SPI1 (Homo sapiens, UniProt P17947 1-270); conditions: protein: recombinant; tags: N-terminal GST; dsDNA, one strand shown
# How it was run: as §1
# SPIB = SPIB (Homo sapiens, UniProt Q01892 1-262); conditions: protein: recombinant; tags: N-terminal GST; dsDNA, one strand shown
# Sequence of SPIB (Q01892 whole entry): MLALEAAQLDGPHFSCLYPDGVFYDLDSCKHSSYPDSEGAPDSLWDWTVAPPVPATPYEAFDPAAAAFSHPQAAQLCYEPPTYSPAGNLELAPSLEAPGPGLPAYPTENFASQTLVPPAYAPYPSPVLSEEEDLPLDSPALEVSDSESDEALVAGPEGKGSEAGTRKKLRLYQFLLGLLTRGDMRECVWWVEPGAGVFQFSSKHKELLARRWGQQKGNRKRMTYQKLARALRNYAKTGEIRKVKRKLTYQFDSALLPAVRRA
# How it was run: as §1
# ELK3 = molecular target: T5, ELK3 (Homo sapiens, UniProt P41970 1-407); conditions: protein: recombinant; tags: N-terminal GST; dsDNA, one strand shown
# T5 sequence: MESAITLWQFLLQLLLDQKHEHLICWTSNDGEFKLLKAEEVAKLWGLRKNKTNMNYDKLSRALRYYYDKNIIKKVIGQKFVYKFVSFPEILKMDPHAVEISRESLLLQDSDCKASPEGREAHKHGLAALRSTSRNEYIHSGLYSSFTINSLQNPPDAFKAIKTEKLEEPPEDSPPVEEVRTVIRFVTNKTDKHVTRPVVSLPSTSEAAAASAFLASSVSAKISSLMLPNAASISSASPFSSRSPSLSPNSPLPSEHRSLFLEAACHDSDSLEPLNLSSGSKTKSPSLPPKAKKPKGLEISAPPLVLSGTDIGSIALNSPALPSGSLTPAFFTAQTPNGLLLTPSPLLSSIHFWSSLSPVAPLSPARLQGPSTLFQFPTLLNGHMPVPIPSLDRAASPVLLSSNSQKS
# How it was run: as §1
# FEV = molecular target: T6, FEV (Homo sapiens, UniProt Q99581 1-238); conditions: protein: recombinant; tags: N-terminal GST; dsDNA, one strand shown
# T6 sequence: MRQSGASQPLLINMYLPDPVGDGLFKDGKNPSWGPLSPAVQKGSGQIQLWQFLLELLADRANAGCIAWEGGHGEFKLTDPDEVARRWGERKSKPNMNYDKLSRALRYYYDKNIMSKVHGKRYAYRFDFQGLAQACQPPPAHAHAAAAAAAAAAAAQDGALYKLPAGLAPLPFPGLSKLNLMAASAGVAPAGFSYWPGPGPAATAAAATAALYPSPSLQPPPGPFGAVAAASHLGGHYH
# How it was run: as §1
# ETV5 = ETV5 (Homo sapiens, UniProt P41161 1-510); conditions: protein: recombinant; tags: N-terminal GST; dsDNA, one strand shown
# Sequence of ETV5 (P41161 whole entry): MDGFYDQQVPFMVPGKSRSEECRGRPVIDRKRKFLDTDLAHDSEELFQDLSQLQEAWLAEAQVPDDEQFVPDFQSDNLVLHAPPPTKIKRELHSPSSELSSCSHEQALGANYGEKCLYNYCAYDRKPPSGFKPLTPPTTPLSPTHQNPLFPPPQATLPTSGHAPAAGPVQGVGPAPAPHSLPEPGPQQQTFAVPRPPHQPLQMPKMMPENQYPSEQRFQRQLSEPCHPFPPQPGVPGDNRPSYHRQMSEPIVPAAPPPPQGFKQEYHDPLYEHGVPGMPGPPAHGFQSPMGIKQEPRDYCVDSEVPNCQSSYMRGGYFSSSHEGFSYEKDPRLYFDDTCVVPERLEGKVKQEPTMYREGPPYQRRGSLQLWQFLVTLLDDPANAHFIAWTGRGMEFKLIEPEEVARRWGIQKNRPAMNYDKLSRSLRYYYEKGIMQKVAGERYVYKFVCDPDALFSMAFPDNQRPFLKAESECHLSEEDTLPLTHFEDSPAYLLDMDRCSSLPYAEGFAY
# How it was run: as §1
# HSF1 = HSF1 (Homo sapiens, UniProt Q00613 1-529); conditions: protein: recombinant; tags: N-terminal GST; chain copies: 3; dsDNA, one strand shown
# Sequence of HSF1 (Q00613 whole entry): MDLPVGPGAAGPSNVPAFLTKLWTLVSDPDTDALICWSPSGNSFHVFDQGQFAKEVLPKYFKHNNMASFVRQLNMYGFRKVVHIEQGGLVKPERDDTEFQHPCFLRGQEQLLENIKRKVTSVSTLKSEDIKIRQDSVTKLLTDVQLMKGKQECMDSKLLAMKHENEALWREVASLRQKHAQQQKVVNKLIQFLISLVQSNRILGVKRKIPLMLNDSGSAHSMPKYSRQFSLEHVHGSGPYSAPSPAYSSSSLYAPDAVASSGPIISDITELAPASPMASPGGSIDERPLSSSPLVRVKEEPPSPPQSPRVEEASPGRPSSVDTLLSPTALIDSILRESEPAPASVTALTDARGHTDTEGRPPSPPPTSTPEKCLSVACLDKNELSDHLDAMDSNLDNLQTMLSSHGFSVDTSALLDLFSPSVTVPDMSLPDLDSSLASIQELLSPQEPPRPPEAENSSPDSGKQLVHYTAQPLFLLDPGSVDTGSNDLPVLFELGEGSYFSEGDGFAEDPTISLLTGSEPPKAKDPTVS
# How it was run: as §1
# SPIC = molecular target: T7, SPIC (Homo sapiens, UniProt Q8N5J4 1-248); conditions: protein: recombinant; tags: N-terminal GST; dsDNA, one strand shown
# T7 sequence: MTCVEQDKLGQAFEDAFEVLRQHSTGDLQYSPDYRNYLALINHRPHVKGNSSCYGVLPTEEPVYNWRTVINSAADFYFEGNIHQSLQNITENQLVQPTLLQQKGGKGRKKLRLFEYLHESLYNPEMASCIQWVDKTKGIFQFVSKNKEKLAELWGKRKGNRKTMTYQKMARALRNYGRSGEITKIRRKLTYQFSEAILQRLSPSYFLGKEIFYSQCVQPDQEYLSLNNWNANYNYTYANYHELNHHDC
# How it was run: as §1
# ELF4 = ELF4 (Homo sapiens, UniProt Q99607 1-663); conditions: protein: recombinant; tags: N-terminal GST; dsDNA, one strand shown
# Sequence of ELF4 (Q99607 whole entry): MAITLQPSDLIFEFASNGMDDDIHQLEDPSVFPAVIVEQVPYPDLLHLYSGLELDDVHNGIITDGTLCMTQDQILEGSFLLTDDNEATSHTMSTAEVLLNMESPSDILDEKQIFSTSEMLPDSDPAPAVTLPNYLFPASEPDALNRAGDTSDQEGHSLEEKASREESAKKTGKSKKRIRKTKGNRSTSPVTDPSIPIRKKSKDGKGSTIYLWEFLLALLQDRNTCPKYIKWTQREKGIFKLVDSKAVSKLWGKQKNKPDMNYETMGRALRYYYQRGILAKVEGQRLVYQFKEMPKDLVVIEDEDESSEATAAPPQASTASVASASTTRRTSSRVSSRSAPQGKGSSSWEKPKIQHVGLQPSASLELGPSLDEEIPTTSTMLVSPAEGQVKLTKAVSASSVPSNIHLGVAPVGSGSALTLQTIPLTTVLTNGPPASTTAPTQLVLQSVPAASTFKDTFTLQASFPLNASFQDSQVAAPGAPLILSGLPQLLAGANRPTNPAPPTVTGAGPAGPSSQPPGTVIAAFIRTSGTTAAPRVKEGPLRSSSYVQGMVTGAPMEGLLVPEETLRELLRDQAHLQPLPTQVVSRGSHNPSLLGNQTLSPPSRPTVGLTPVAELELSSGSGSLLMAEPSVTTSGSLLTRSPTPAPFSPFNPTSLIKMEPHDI
# How it was run: as §1
# ELK4 = molecular target: T8, ELK4 (Homo sapiens, UniProt P28324-2 1-405); conditions: protein: recombinant; tags: N-terminal GST; dsDNA, one strand shown
# T8 sequence: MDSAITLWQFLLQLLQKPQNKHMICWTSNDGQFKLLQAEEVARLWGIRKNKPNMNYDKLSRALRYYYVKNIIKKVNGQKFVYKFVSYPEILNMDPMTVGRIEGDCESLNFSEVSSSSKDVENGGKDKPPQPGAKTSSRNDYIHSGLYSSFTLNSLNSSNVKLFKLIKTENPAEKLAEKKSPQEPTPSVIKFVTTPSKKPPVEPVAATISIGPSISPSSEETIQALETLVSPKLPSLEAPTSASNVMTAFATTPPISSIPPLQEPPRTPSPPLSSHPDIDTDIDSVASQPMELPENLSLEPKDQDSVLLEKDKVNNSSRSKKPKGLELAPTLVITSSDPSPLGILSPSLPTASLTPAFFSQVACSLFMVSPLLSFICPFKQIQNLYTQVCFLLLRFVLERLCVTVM
# How it was run: as §1
# CRX = CRX (Homo sapiens, UniProt O43186 1-299); conditions: protein: recombinant; tags: N-terminal GST; dsDNA, one strand shown
# Sequence of CRX (O43186 whole entry): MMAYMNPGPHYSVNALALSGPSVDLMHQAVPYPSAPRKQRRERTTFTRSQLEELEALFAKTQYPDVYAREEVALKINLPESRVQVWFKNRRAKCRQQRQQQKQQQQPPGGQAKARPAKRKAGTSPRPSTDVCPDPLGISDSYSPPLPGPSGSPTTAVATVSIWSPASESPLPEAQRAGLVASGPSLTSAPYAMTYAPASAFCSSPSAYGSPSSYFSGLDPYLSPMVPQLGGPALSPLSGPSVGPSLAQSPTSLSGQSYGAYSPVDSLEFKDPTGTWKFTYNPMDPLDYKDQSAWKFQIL
# How it was run: as §1
# ETV1 = ETV1 (Homo sapiens, UniProt P50549 1-477); conditions: protein: recombinant; tags: N-terminal GST; dsDNA, one strand shown
# Sequence of ETV1 (P50549 whole entry): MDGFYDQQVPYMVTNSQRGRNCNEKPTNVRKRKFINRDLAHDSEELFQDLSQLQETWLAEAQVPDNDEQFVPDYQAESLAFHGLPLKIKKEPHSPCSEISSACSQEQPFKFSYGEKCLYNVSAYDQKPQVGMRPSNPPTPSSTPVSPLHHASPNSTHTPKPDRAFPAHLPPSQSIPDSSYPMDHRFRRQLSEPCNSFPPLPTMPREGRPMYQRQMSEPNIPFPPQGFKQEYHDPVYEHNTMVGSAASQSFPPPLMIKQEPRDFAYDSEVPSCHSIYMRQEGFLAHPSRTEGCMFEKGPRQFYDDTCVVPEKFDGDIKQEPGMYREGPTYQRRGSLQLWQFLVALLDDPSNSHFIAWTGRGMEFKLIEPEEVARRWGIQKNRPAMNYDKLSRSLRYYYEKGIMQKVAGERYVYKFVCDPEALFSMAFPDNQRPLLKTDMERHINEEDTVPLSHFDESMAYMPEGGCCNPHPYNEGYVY
# How it was run: as §1
sequence,measurement,setting,value
TGATCG,binding signal,FLI1,"1 fold enrichment (6-mer frequency, TF over GST control)"
same,binding signal,ELK1,"1 fold enrichment (6-mer frequency, TF over GST control)"
same,binding signal,GABPA,"1.03 fold enrichment (6-mer frequency, TF over GST control)"
same,binding signal,ELF1,"1.03 fold enrichment (6-mer frequency, TF over GST control)"
same,binding signal,EHF,"1.13 fold enrichment (6-mer frequency, TF over GST control)"
same,binding signal,SPI1,"1.03 fold enrichment (6-mer frequency, TF over GST control)"
same,binding signal,SPIB,"1.12 fold enrichment (6-mer frequency, TF over GST control)"
same,binding signal,ELK3,"1.17 fold enrichment (6-mer frequency, TF over GST control)"
same,binding signal,FEV,"1.01 fold enrichment (6-mer frequency, TF over GST control)"
same,binding signal,ETV5,"1.03 fold enrichment (6-mer frequency, TF over GST control)"
same,binding signal,HSF1,"1.18 fold enrichment (6-mer frequency, TF over GST control)"
same,binding signal,SPIC,"1.11 fold enrichment (6-mer frequency, TF over GST control)"
same,binding signal,ELF4,"1.05 fold enrichment (6-mer frequency, TF over GST control)"
same,binding signal,ELK4,"1.13 fold enrichment (6-mer frequency, TF over GST control)"
same,binding signal,CRX,"1.21 fold enrichment (6-mer frequency, TF over GST control)"
same,binding signal,ETV1,"1.09 fold enrichment (6-mer frequency, TF over GST control)"
